Only some compounds are listed: those with a hit (about 1.3% of all), similar ones and a draw of the others.
RTF Ca sens inh = cardiac RTF calcium desensitization; IANBD-labeled cardiac RTF, Ca2+ fluorescence; inhibition, % at 7.15 µM; actives 0.12% (n = 340,000); AID 493244;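 active = inhibition above the mean inhibition of all tested compounds plus 3 SD, cut at about 17% in these data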;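 also: assay run at fixed EC70 calcium of 1.6 mM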
Keap1 Nrf2 FP = inhibitors of human Keap1-Nrf2 protein-protein interaction. Q14145. Keap1 Kelch-Nrf2 peptide fluorescence polarization, 1536-well. inhibition, % at 9.4 µM. actives 0.15% (n = 340,000). AID 504523; in the data active = inhibition above about 12%;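 also: human Keap1 Kelch domain with fluorescein labeled Nrf2 9mer peptide probe; 0% = neutral control wells and 100% = peptide positive control; higher means more block of Keap1 binding to Nrf2 peptide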
cardiac RTF act = increases calcium sensitivity of human cardiac regulated thin filaments; AID 493008; activation, % at 7.2 µM; IANBD-labeled TnC RTF fluorescence at EC20 calcium; 0% EC20 calcium, 100% full calcium; P19429+P45379; actives 0.24% (n = 340,000);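 active = activation above the mean over all tested compounds plus 3 SD, cut at about 30% in these data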;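 also: rise in fluorescence read as greater calcium sensitivity of cardiac thin filaments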
eLon inh = inhibitors of E. coli Lon protease. P0A9M0. purified E. coli Lon protease, fluorescence polarization. inhibition, % at 7.94 µM. actives 0.42% (n = 360,000); in the data active = inhibition above about 13%, passing the limit was not always enough;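 also: 0% = enzyme with probe and DMSO and 100% = no enzyme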
LANA DNA inh = KSHV C-LANA DNA binding inhibition. AID 504423. MBP-C-LANA/FAM-LBS DNA binding, fluorescence polarization. actives 0.078% (n = 340,000). inhibition, % at 9 µM;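 active = highest replicate inhibition at or above 60% at 9 µM, even if other replicates fall short; inactive = all replicates below 60% inhibition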;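 also: 0% = neutral control wells and 100% = 4 µM acridine orange control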
LANA-H2B inh = blocks KSHV LANA binding to histone H2A/H2B; cell-free LANA-H2A/H2B peptide, fluorescence polarization; inhibition, % (test concentration not listed); actives 0.6% (n = 320,000); AID 2629; in the data active = inhibition mostly above about 10%, no sharp cut-off; inactive = mostly below about 6.7%
Target sequence (Q9QR71 whole entry, looked up): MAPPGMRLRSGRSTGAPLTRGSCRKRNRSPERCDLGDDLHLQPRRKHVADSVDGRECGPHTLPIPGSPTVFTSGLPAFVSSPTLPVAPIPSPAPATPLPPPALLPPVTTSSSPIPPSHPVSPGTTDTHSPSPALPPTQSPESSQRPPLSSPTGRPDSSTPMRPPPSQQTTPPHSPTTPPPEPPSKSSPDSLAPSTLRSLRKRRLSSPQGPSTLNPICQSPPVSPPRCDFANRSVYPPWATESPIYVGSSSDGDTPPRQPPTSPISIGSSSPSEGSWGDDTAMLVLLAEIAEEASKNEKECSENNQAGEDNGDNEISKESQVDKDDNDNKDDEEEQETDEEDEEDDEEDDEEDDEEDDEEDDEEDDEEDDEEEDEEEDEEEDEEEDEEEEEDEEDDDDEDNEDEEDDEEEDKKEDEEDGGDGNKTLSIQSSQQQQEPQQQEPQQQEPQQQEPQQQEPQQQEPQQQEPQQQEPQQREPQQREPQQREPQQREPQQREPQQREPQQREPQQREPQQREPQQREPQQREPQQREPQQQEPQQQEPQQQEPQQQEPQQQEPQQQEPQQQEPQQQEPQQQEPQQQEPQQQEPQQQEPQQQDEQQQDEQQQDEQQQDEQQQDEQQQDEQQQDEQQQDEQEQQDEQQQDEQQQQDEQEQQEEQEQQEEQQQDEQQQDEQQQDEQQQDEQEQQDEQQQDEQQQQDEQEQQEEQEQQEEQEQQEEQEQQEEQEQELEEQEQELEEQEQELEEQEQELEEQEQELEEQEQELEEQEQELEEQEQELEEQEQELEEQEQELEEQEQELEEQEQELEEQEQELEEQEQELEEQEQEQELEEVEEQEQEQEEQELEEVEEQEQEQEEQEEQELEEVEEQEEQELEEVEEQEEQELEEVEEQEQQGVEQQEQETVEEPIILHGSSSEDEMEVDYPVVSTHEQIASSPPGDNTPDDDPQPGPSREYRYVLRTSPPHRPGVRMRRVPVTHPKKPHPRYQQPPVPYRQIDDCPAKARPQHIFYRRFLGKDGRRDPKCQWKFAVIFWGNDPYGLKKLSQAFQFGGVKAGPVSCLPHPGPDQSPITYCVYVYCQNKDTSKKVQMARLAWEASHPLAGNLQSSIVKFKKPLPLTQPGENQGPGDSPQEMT
Starred values were filed as active, the others as inactive; i = inactive; nt = no result given; + = active, no number; ! = not confirmed by another sample.

SMILES	RTF Ca sens inh	Keap1 Nrf2 FP	cardiac RTF act	eLon inh	LANA DNA inh	LANA-H2B inh
CC(NC(=O)c1cc(S(=O)(=O)N2CCOCC2)ccc1N1CCCC1)c1ccc(Cl)c(Cl)c1 (stereo unspecified)	-6	-1	-3	-13	0	-1
CCc1ccccc1NC(=O)CCS(=O)(=O)c1ccc(Br)cc1	-5	3	-5	0	2	-4
Cc1cccc(NC(=O)CSc2nnc(Cc3ccccc3)o2)c1	-4	1	-2	8	-1	-1
CCN(c1ccc(OC)cc1)S(=O)(=O)c1nnc(NC(=O)COc2ccc(F)cc2)s1	-4	2	1	-11	0	-2
CCCn1c(CN2CCN(C(=O)OCC)CC2)nc2cc(NC(C)=O)ccc21	-3	3	4	-9	-1	-2
CCCN1C(=O)/C(=C/c2c(NCCCOC(C)C)nc3c(C)cccn3c2=O)SC1=S	-21	-5	12	-92	3	-7
CN(C)c1ccc(S(=O)(=O)N2CCCCC2)cc1NC(=O)CN1C(=O)NC2(CCCC2)C1=O	-6	-1	-11	-12	-1	4
O=C(c1ccc(Cn2c(=S)[nH]c3ccc(Br)cc3c2=O)cc1)N1CCN(C2CCCCC2)CC1	2	-3	2	-1	0	10*
COc1ccc(NC(=O)/C(C#N)=C\c2ccc(N3CCOCC3)o2)cc1	-161	-294	135*	i	-45	-47
Cc1cc(=O)oc2cc(OC(C)C(=O)NCC3CCCO3)ccc12 (stereo unspecified)	-13	0	2	-3	-1	21*
S=C(NCc1cccs1)Nc1cc(Cl)cc(Cl)c1	9	-5	-1	5	-1	21*
C#CCN(C[C@H]1[C@H](OC(=O)NCc2ccccc2)[C@H](OC(=O)NCc2ccccc2)C[C@H]2C(=O)N(c3ccccc3)C(=O)[C@@H]12)S(=O)(=O)c1ccc(C)cc1	nt	nt	nt	2	nt	nt
O=C(COc1ccc(Cl)cc1Cl)c1ccc[nH]1	-3	-1	3	-10	1	-1
CC(NC(=O)c1ccco1)C1CCCO1 (stereo unspecified)	-5	-3	6	-2	1	1
COC(=O)c1[nH]c2ccc(C)cc2c1NC(=O)C1=COCCO1	-6	0	4	-2	1	0
O=C(NN=Cc1c(O)ccc2ccccc12)c1ccncc1	-49	-14	31*	i	-7	nt
Cc1ccc(Nc2ncnc3c2nnn3Cc2ccccc2)cc1	nt	nt	nt	1	nt	-5
CCOC(=O)N1CCc2c(sc(NC(=O)CCS(=O)(=O)c3ccccc3)c2C(N)=O)C1	1	-8	-2	3	-2	-9
CC1CC(C)CN(S(=O)(=O)c2ccc3c(c2)oc(=O)n3CC(=O)NCCCOC(C)C)C1 (stereo unspecified)	-2	1	-4	3	0	0
Cn1ncc(Cl)c1C(=O)Nc1cccc(Cl)c1	-6	2	16	0	0	5
Cc1cc(CN2CCC(N3CCC(C(=O)NC4CC4)CC3)CC2)cc(C)c1O	3	-3	-4	-8	0	-9
O=C1c2ccccc2C(=O)N1CC(O)Cn1nnc2ccccc21 (stereo unspecified)	-1	1	-1	1	-1	3
Cc1ccc(-n2nc3c(=O)n(CC(=O)NC(C)CCc4ccccc4)nc(C)c3c2C)cc1 (stereo unspecified)	1	1	4	-2	1	1
O=C(NC12CC3CC(CC(C3)C1)C2)c1ccc(-c2ccccc2Cl)o1	2	1	8	19*	-3	3
COC(=O)c1ccccc1NC(=S)NC(=O)c1ccc(C)cc1	-8	3	5	-6	1	-1
SMILES	RTF Ca sens inh	Keap1 Nrf2 FP	cardiac RTF act	eLon inh	LANA DNA inh	LANA-H2B inh
COc1ccc(Cl)cc1NC(=O)c1cc(-c2ccc(C)cc2O)n[nH]1	-2	-1	6	-13	1	23*
NS(=O)(=O)c1cccc(NC(=O)CC23CC4CC(C2)CC(CC(=O)Nc2cccc(S(N)(=O)=O)c2)(C4)C3)c1	-1	-6	-3	11	-1	-1
O=c1[nH]c(Cc2ccccc2)nc2c1oc1ccccc12	-1	0	-1	2	0	8.2*
O=C(O)C(C/C(=N/O)c1ccc(Br)cc1)P(=O)(c1ccccc1)c1ccccc1 (stereo unspecified)	2	-4	-4	1	-1	15*
CCCCN(C(=O)c1ccc([N+](=O)[O-])o1)c1c(N)n(CCCC)c(=O)[nH]c1=O	-17	-7	17	-3	0	nt
CCn1c(=N)c(C(=O)NC)cc2c(=O)n3cccc(C)c3nc21	-4	-2	10	0	0	17*
C=CC[C@H](CC(=O)N[C@H](CO)Cc1ccccc1)C(=O)N[C@@H](COC(=O)[C@@H](CC=C)CC(=O)OC(C)(C)C)Cc1c[nH]c2ccccc12	-3	-9	5	-12	1	19*
CC(=O)c1cccc(NC(=O)COC(=O)CCc2ccc(S(=O)(=O)N3CCOCC3)cc2)c1	-6	-2	0	-8	1	-1
CCCCn1nc(C(=O)NCC(=O)Nc2c(C)cccc2C)c2ccccc2c1=O	-2	-4	1	10	-1	+
CC1C=CC=CC=CC=CC=CC=CC=CC(OC2OC(C)C(O)C(N)C2O)CC2OC(O)(CC(O)CC(O)C(O)CCC(O)CC(O)CC(=O)OC(C)C(C)C1O)CC(O)C2C(=O)O (stereo unspecified)	-6	-18	-1	-59	68*	nt
CCN1/C(=C/c2ccc3cc(C)ccc3[n+]2CC)Sc2cc(C)ccc21	-105	-19	51*	-147	-9	nt
COc1ccc(CN(C(=O)c2snc(C(N)=O)c2N)C(C(=O)NC2CCCC2)c2cc(OC)ccc2OC)cc1 (stereo unspecified)	3	-2	-9	0	0	-4
O=C1NC(=S)S/C1=C\c1ccc(SCc2ccco2)o1	50*	21*	-30	7	99*	-1
Nc1cc(S(=O)(=O)O)cc([N+](=O)[O-])c1O	-7	-3	-5	-3	81*	1
COc1ccc(S(=O)(=O)N(C)C)cc1NCC(=O)Nc1ccc(Br)c(C)c1	-9	-1	5	-3	1	-5
Cc1ccccc1NC(=O)N1c2ccccc2CC1C (stereo unspecified)	6	-5	-3	7	1	54*
COc1cc(OC)c(-c2oc3ccccc3c(=O)c2O)c(OC)c1	1	0	-2	-7	2	nt
O=C(CN1CCN(Cc2ccc3c(c2)OCO3)CC1)Nc1ccc(F)cc1	-12	-4	-5	-4	0	-4
CN(CCC1CCOCC1)C(=O)CC1C(=O)NCCN1Cc1c(F)cccc1Cl (stereo unspecified)	-3	-3	-2	1	3	40*
Cc1nn(-c2ccccc2)c(N)c1Sc1ccc([N+](=O)[O-])cc1	-24	1	-4	-4	3	1
